Screening results from PubChem.
Platelet DG rel: inhibitors of platelet dense granule secretion, primary screen, cell-based, MLPCN, human platelets. human platelet-rich plasma, SFLLRN dense granule ATP release, luminescence. inhibition, %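 (compounds screened at 7.5 µM in platelet-rich plasma)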. hit rate 0.22% among 300,000. AID 1663, 2009;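 active = mean replicate score, as percent of positive control, at or above 50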
MIN6 prolif: inducers of MIN6 beta-cell proliferation, primary screen, ATP luminescence, uHTS; MIN6 cells proliferation, ATPlite luminescence, 48 h; cells starved in 0.2% serum; 100% = growth in 10% serum; proliferation, % at 10 µM; hit rate 0.29% among 330,000;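 active = compounds whose signal lies at least 3.5 SD above the mean of all wells on their plate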;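 note: 0% = DMSO-treated cells in low-serum medium and 100% = 10% serum control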
NTR1 ag: agonists of human NTR1, primary screen, imaging, U2OS cells, beta-arrestin-GFP, high content. Neurotensin receptor type 1 (Homo sapiens), P30989. NTR1-U2OS beta-arrestin-GFP spot imaging, agonist mode. activation, % at 20 µM. hit rate 0.17% among 330,000. AID 493036, 2011;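 active = activation at or above 40% of the spot to cytoplasm intensity ratio, with at least 20 cells analyzed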;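 note: 0% = DMSO without peptide and 100% = 100 nM NTR1 peptide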
GRK2 inh: compounds blocking aptamer binding on GRK2 – biochemical, human GRK2, bead flow cytometry, HTS, primary screen | Beta-adrenergic receptor kinase 1 (Homo sapiens), P25098 | FAM-aptamer displacement from GRK2 | inhibition of aptamer binding, % at 10 µM | hit rate 0.59% among 330,000;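 active = inhibition of aptamer binding above 40%, roughly 3 SD of noise, on plates passing a quality check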;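 note: median bead fluorescence of bound FAM aptamer so fluorescent compounds give negative values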
Target sequence (P25098 whole entry, looked up): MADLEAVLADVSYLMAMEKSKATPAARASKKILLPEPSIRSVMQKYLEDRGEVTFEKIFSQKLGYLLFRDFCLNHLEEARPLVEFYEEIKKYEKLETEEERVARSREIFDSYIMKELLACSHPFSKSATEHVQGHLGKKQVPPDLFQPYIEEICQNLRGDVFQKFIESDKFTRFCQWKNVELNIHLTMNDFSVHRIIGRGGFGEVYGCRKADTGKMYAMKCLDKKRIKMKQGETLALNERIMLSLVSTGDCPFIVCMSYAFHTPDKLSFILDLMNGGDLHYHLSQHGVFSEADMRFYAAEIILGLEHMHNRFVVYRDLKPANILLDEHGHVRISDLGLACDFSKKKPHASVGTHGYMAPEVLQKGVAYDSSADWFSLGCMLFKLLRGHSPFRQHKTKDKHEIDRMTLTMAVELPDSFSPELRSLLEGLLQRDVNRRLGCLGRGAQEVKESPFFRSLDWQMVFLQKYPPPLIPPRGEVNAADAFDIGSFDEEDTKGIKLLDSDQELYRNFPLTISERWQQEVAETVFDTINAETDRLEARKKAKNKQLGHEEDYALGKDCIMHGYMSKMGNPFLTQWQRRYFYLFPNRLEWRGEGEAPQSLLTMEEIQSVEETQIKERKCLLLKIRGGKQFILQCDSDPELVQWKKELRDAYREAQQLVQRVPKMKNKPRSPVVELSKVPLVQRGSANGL
GRK2 CP1: GRK2 aptamer-displacing inhibitors, retest, confirmation, biochemical, cherry pick 1, bead flow cytometry | shares compounds with GRK2 inh | aptamer displacement, % at 10 µM | hit rate 4% among 2,000 | bead-bound GRK2, FAM-aptamer displacement | AID 504451, 2011;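 active = aptamer displacement above 40%, near three times the noise of non-fluorescent compounds, on plates passing quality checks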;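 note: negative values mostly reflect intrinsic compound fluorescence rather than true enhancement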
Aptamer quench 1: fluorescent aptamer quenching in GRK2 counter-screen dose response; shares compounds with GRK2 inh; Fluorescent RNA aptamer beads, flow cytometry; active compounds read high; fluorescence change (kMESF span), kMESF (no concentration beside the values); 110 tested, under 10 active;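 active = compounds whose bead fluorescence drops by more than 37 kMESF across the dose range, marking them as dye quenchers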
FAM quench CP1: quenches fluorescent RNA aptamer, GRK2 hit artifact. Carboxyfluorescein RNA aptamer on beads, flow cytometry quenching; active compounds read low. 2,000 tested, under 10 active. shares compounds with GRK2 inh. AID 504580. fluorescence response (% of DMSO), % at 10 µM;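 active = compounds that quench the bead-bound fluorescent RNA probe, cutting fluorescence to under half of the solvent control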;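 note: counterscreen run without GRK2 so only probe quenching by compound is measured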
GRK2 confirm 2: GRK2 aptamer-displacing inhibitors, hit retest, confirmation, biochemical, cherry pick 2, bead flow cytometry | 360 tested, under 10 active | bead-bound GRK2, FAM-aptamer displacement | shares compounds with GRK2 inh | inhibition of aptamer binding, % at 10 µM;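 active = inhibition of aptamer binding above 40%, about triple the noise seen with nonglowing compounds, on plates passing quality control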;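 note: negative values mostly come from compounds that fluoresce themselves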
FAM quench SP: aptamer fluorescence quenching in GRK2 counter-screen. shares compounds with GRK2 inh. carboxyfluorescein RNA aptamer beads, flow cytometry quenching; active compounds read low. fluorescence response vs DMSO, % at 10 µM. 360 tested, under 10 active;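 active = response vs DMSO under 50%, meaning signal dropped by over half, treated as fluorescence quencher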;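 note: labelled aptamer on streptavidin beads without GRK2 as a quench counter-screen; 100% = bead fluorescence of DMSO wells and lower means quenching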
* hit, by the source's call; nt = not tested or not shown. The list is not random: actives were taken first. Their share in the collection is about 1.2%.

SMILES	Platelet DG rel	MIN6 prolif	NTR1 ag	GRK2 inh	GRK2 CP1	FAM quench CP1	others
Nc1nc2c(ccc3ccccc32)s1	-5.8	1.1	0.5	0.0	nt	nt	GRK2 confirm 2=-20.5;FAM quench SP=101.0
Cc1cc(-c2ccc(Cl)cc2)n2nc(C)cc2n1	-1.3	0.3	1.4	45.0*	-4.8	102.3
Cc1cc(C)n2nc(-c3ccc(Cl)cc3)cc2n1	1.0	-3.3	5.2	0.0	nt	nt
CC(C)CCNC(=O)c1ccc(-n2cnc3cccnc32)cc1	-0.1	2.3	-1.0	45.0*	-1.4	98.2
Cc1cc(C(=O)Nc2nncs2)oc1C	3.7	-1.3	1.8	90.0*	-0.3	97.8
O=C(Nc1ccc2c(c1)OCCO2)c1ccc(Br)s1	4.8	nt	nt	0.0	3.1	102.1
O=C1NC(=O)/C(=C\c2ccc(O)cc2O)S1	-0.5	-3.4	0.2	76.0*	2.9	101.5
CCOc1ccc(C(=O)NCC(=O)OCc2nnc(-c3ccccc3)o2)cc1OCC	nt	-3.4	6.4	1.0	nt	nt
CC(C)C[C@H](NC(=O)OC(C)(C)C)C(=O)N1CCC(C(=O)O)CC1	-0.2	2.6	-0.4	65.0*	0.0	101.2
C=CCOc1c(CNC2CCCC2)cc(Cl)cc1OC	-3.9	-0.4	0.5	87.0*	-1.9	102.4
O=C(O)CC(NC(=O)C12CC3CC(CC(C3)C1)C2)c1ccc(F)cc1 (configuration not stated)	-1.4	4.0	0.3	88.0*	0.7	95.5
COc1ccc(C(=O)N/C(=C\c2cn(C)c3ccccc23)C(=O)N2CCOCC2)cc1OC	0.7	-3.3	2.0	57.0*	-2.6	102.5
CC(=O)C[C@H]1c2cc(C(F)(F)F)ccc2S(=O)(=O)N1C1CCCC1	3.1	-1.3	-1.7	46.0*	-0.7	101.9
Cc1ccc(NC(=O)CN(C)C(=O)COC(=O)C2=COCCO2)cc1	4.0	-3.2	-1.3	0.0	nt	nt
COc1cc(/C=C/C(=O)OCC(=O)Nc2cc(S(=O)(=O)N(C)C)ccc2Cl)ccc1O	1.4	-2.4	4.2	2.0	nt	nt
CCOC(=O)N1CCN(CCC(=O)Nc2cccc(C)c2)CC1	5.3	-2.6	-0.7	1.0	nt	nt
O=C(COC(=O)/C=C/c1cccc(F)c1)Nc1ccc(Cl)cn1	1.4	-2.0	-0.1	5.0	nt	nt
O=C(O)c1ccc(-c2ccc(/C=c3/sc4nc5ccccc5n4c3=O)o2)cc1Cl	14.5	-3.9	-0.2	80.0*	60.1*	94.5	Aptamer quench 1=10.1
OC[C@H]1O[C@@H](n2cnc3c(Nc4ccccc4)ncnc32)[C@H](O)[C@@H]1O	21.2	1.1	2.7	3.0	nt	nt
Cc1ccc(C)c(N2CCN(C(=O)CCS(=O)(=O)c3ccc4c(c3)NC(=O)C(C)S4)CC2)c1 (configuration not stated)	-1.3	-4.0	10.5	3.0	nt	nt
O=C(NCC(F)(F)F)c1ccc(S(=O)(=O)N2CCN(C(=O)C3CCCO3)CC2)cc1 (configuration not stated)	nt	-2.1	1.2	2.0	nt	nt
O=C(Nc1ccccc1C(=O)N1CCOCC1)c1ccc(Br)cc1	-3.5	1.0	-0.7	100.0*	nt	nt	GRK2 confirm 2=-14.0;FAM quench SP=98.0
Cc1ccc(NC(=O)CNC(=O)C2CCCCC2)nc1	3.5	4.4	0.5	63.0*	-1.2	105.0
CSc1ncc(Cl)c(C(=O)Nc2cccc(Cl)c2)n1	1.7	-1.2	1.8	1.0	nt	nt
CC(C)C[C@H](NC(=O)c1nc[nH]c1C(=O)N[C@@H](CC(C)C)C(=O)OC(C)(C)C)C(=O)OC(C)(C)C	-5.1	-8.6	27.1	2.0	nt	nt
SMILES	Platelet DG rel	MIN6 prolif	NTR1 ag	GRK2 inh	GRK2 CP1	FAM quench CP1	others
O=C(/C=C/c1ccc(OC(F)F)cc1)OCC(=O)N1CCc2ccccc21	6.2	-0.9	-0.3	2.0	nt	nt
CCN1/C(=C/c2ccc3cc(C)ccc3[n+]2CC)Sc2ccccc21	3.4	-6.1	-4.6	55.0*	28.9	179.7
NC(=O)c1ccsc1NC(=O)CSc1nncs1	nt	-2.4	0.5	nt	nt	nt
CCOC(=O)C(C)N1C(=O)S/C(=C\c2ccc(-c3ccccc3C(=O)O)o2)C1=O (configuration not stated)	-2.3	0.8	-0.3	84.0*	71.3*	103.3	Aptamer quench 1=-278
Cc1cccc(Cn2c(=O)oc3ccc(C)cc32)c1	3.6	-0.8	-0.4	68.0*	-2.3	98.4
Cc1ccc(-n2nc3c(c2NC(=O)C(C)C)CS(=O)(=O)C3)c(C)c1	2.9	-1.9	-1.1	0.0	nt	nt
CCN(c1ccccc1)S(=O)(=O)c1ccc(OC)c(NC(=O)c2ccc(=O)[nH]c2)c1	nt	-1.1	0.9	0.0	nt	nt
COc1ccc(CCN2Cc3c(N)cccc3C2=O)cc1OC	4.8	0.2	0.3	0.0	nt	nt
COc1ccc(C(=O)/C=C2\Sc3ccccc3N2C)cc1	10.7	-4.8	0.6	0.0	nt	nt
COc1ccc(NC(=O)CC(c2ccco2)C(C)C)cc1 (configuration not stated)	6.4	3.5	0.3	0.0	nt	nt
CCN1/C(=C/C=C/c2sc3ccccc3[n+]2CC)Sc2ccccc21	18.3	-8.1	-3.7	100.0*	100.8*	94.5	Aptamer quench 1=-1.3
C/C(=N\OCc1ccc(C#N)cc1)c1ccc(S(=O)(=O)N(C)C)cc1	1.5	-0.7	2.9	47.0*	1.1	95.7
Cc1cccc(-n2nc(C(=O)c3ccco3)cc(-c3nc4ccccc4[nH]3)c2=N)c1	16.6	-6.1	10.2	5.0	nt	nt
Cc1cc(CNC(=O)CC2C(=O)NCCN2Cc2ccc(-c3ccccc3)cc2)nn1C (configuration not stated)	-5.6	-1.9	-0.9	3.0	-15.2	95.9
O=C(O)c1ccccc1Nc1cccc(OCc2ccc3ccccc3n2)c1	nt	-4.4	-1.2	0.0	6.1	90.0
O=C(CCCCCN1C(=O)[C@@H]2Cc3ccccc3CN2C1=O)Nc1ccccc1F	-2.9	0.4	-1.2	3.0	-0.9	96.3
